The text below walks through data of paper PMC4336329 (PLoS ONE, 2015).

Hit rate of the full screen: of about 310,000 compounds, about 2,200 (0.71%) showed an effect of 50% or more. Effects have a minus sign here. The list comes from a sample in which strong results are over-represented; it also holds similar structures and randomly drawn compounds.

The experiment deals with human ether-à-go-go-related gene (hERG) potassium channel (human, UniProt Q12809). Description: primary screen, population patch clamp on CHO cells stably expressing hERG; higher = less effect of the substance.
Sequence of human ether-à-go-go-related gene (hERG) potassium channel (Q12809 whole entry, looked up): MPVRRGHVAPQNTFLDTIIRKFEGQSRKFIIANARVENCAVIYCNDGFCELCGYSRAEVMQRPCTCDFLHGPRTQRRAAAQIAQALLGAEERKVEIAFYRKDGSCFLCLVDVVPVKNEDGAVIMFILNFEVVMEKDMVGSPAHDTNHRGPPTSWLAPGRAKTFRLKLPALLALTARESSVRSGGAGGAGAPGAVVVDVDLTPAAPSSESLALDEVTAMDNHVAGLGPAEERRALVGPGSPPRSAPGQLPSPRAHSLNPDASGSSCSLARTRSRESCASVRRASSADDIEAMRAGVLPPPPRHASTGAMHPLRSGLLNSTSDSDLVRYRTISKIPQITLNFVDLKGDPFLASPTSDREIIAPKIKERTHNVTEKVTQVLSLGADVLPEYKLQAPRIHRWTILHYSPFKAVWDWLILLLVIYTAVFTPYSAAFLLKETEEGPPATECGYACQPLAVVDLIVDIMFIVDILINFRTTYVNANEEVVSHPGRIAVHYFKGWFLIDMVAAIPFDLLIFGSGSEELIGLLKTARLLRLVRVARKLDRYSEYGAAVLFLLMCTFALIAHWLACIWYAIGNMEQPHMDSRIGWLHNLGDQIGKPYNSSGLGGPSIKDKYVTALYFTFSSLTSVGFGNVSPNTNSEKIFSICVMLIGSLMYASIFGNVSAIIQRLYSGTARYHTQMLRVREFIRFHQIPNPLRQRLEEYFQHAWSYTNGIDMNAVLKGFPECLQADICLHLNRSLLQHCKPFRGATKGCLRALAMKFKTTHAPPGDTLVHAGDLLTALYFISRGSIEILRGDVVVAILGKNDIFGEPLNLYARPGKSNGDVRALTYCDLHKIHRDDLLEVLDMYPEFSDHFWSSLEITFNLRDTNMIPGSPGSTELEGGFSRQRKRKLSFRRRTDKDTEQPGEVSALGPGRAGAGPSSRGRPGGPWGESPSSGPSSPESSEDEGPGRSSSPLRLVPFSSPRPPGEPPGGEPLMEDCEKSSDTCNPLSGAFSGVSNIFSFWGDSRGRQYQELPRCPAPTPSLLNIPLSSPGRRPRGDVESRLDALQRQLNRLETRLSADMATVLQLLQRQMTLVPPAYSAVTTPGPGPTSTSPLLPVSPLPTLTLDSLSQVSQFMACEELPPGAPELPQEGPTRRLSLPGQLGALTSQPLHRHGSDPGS
`O=C1CC2(CCN(C(=O)c3cccc(F)c3)CC2)Oc2ccccc21`: the “hERG current change (%, negative = inhibition) at 1uM” value turned out to be -32.6%.

`Cc1nc(NC(=O)c2ccccc2)sc1C`: the “hERG current change (%, negative = inhibition) at 1uM” value was 16.6%.

Turning to `C=CCSc1nnc(Cn2c(=O)sc3ccccc32)n1C`, the “hERG current change (%, negative = inhibition) at 1uM” value turned out to be -6.54%.

For `CC(=O)c1ccc(Nc2cc(C)nc3ccc(C)cc23)cc1`, the “hERG current change (%, negative = inhibition) at 1uM” value was -53.2%.

As to `O=C(NCCc1cccs1)C1CC(c2c(Cl)cccc2Cl)=NO1` (centres unmarked), the “hERG current change (%, negative = inhibition) at 1uM” value is listed as 10.6%.

For `CCN(Cc1ccccc1)C(=O)CN1C(=S)NC(C)(C)CC1C` (centres unmarked), the “hERG current change (%, negative = inhibition) at 1uM” value is 3.12%.

For the compound `CSc1n[nH]c(NC2=CC(=O)CCC2)n1`, the “hERG current change (%, negative = inhibition) at 1uM” value turned out to be 15%.

Consider `CCCCNC(=O)C1CCCN1C(=O)Nc1ccccc1` (centres unmarked), for which the “hERG current change (%, negative = inhibition) at 1uM” value is given as 0.208%.

As for `Fc1ccc(N2CCN(C3=Nc4cccc5cccc3c45)CC2)cc1`, the “hERG current change (%, negative = inhibition) at 1uM” value was -69.4%.

Take `CCN(CC)CCCN=Cc1c(-c2ccccc2)[nH]n(-c2nc3ccccc3s2)c1=O`: the “hERG current change (%, negative = inhibition) at 1uM” value is reported as -81.7%.

For the compound `COc1ccc(C2CC(=O)C(C=NCCN3CCN(C(=S)Nc4ccccc4)CC3)=C(O)C2)cc1OC` (centres unmarked), the “hERG current change (%, negative = inhibition) at 1uM” value is reported as 1.75%.

On to `CC(C)CC(=O)N1CCC(N(CCc2ccccc2)Cc2ccccc2)CC1.O=C(O)C(=O)O`, for which the “hERG current change (%, negative = inhibition) at 1uM” value came to 7.09%.

For `CC(C)Oc1ccc(N2CC(C(=O)Nc3ccc4c(c3)OCO4)CC2=O)cc1` (centres unmarked), the “hERG current change (%, negative = inhibition) at 1uM” value is 5.88%.

For the compound `CC(C)c1ccc2c(c1)[C@H]1OCC[C@H]1[C@@H](c1cccs1)N2`, the “hERG current change (%, negative = inhibition) at 1uM” value was 4.11%.

`CCOc1ccc(-c2nc(CN3CCCC(C(=O)N4CCOCC4)C3)c(C)o2)cc1` (centres unmarked): the “hERG current change (%, negative = inhibition) at 1uM” value was -5.79%.

Regarding `Cc1nc2sccn2c(=O)c1S(=O)(=O)NCc1ccccc1`, the “hERG current change (%, negative = inhibition) at 1uM” value is 9.92%.

Turning to `CN1C(C(=O)NCc2ccc(OC(F)(F)F)cc2)CC2Cn3c(nc4cc5ccccc5cc43)C21` (centres unmarked), the “hERG current change (%, negative = inhibition) at 1uM” value was found to be -14.7%.

As to `COC(=O)c1c(NC(=O)c2cccs2)sc2c1CCC(C)C2` (centres unmarked), the “hERG current change (%, negative = inhibition) at 1uM” value was 9.97%.

For `CCNS(=O)(=O)c1ccc(CCC(=O)N2CCN(c3cc(Cl)ccc3C)CC2)cc1`, the “hERG current change (%, negative = inhibition) at 1uM” value came out at 12.4%.

As for `COc1cccc(-c2nc(OC(C)C)c3ccccc3n2)c1`, the “hERG current change (%, negative = inhibition) at 1uM” value is listed as 7.09%.

As to `CC(NCC(=O)Nc1ccccc1C(=O)NC1CC1)c1ccc(S(C)(=O)=O)cc1` (centres unmarked), the “hERG current change (%, negative = inhibition) at 1uM” value came to 10.9%.

On to `CCOc1ccccc1Nc1nc(N)nc(CN2CCCCC2C)n1` (centres unmarked), for which the “hERG current change (%, negative = inhibition) at 1uM” value is reported as -9.01%.

Consider `C=CCN(CC(O)c1cccc([N+](=O)[O-])c1)C(C)CCc1ccccc1.Cl` (centres unmarked), for which the “hERG current change (%, negative = inhibition) at 1uM” value amounted to -9.83%.

Regarding `CCCc1cc(=O)[nH]c(SCC(=O)N(C)C2CCCCC2)n1`, the “hERG current change (%, negative = inhibition) at 1uM” value was found to be 13.3%.

As for `COc1cc(NC(=S)NC(=O)c2ccccc2F)ccc1NC(=O)c1ccco1`, the “hERG current change (%, negative = inhibition) at 1uM” value is given as 7.37%.

Turning to `C[n+]1c2n(c3ccccc31)N=C(c1cc(C(C)(C)C)c(O)c(C(C)(C)C)c1)CS2.[Br-]`, the “hERG current change (%, negative = inhibition) at 1uM” value is listed as -63.5%.

Regarding `CCC(C)[C@H](NC(=O)[C@@H]1CSC2c3ccccc3C(=O)N21)C(=O)N1CCCCC1` (some centres unmarked), the “hERG current change (%, negative = inhibition) at 1uM” value is recorded as 8.7%.

`COc1ccccc1CCNC(=O)C1CCN(c2nnc(C)c3c(C)n(-c4ccc(C)cc4)nc23)CC1`: the “hERG current change (%, negative = inhibition) at 1uM” value was 14.7%.

Regarding `COCCNc1nc(SCC(=O)N2CCN(c3ccccc3)CC2)nc2ccccc12`, the “hERG current change (%, negative = inhibition) at 1uM” value is recorded as -94.4%.

Turning to `CCOc1ccc(N(C(=O)c2cnccn2)C(C(=O)NC2CCCCC2)c2ccc(O)cc2)cc1` (centres unmarked), the “hERG current change (%, negative = inhibition) at 1uM” value is on record as 12.4%.

Turning to `O=C(CSc1nnc(-c2ccc(O)cc2)o1)Nc1cccc(O)c1`, the “hERG current change (%, negative = inhibition) at 1uM” value is given as 17.7%.

As to `CCOc1ccc(N(C(=O)c2cnsn2)C(C(=O)NC2CCCCC2)c2ccncc2)cc1` (centres unmarked), the “hERG current change (%, negative = inhibition) at 1uM” value is -52.1%.

With `N=c1c2c(-c3ccccc3)c(-c3ccccc3)n(Cc3ccco3)c2ncn1CCCn1ccnc1`, the “hERG current change (%, negative = inhibition) at 1uM” value is given as -63.6%.

For the compound `OCCC1CN(Cc2ccc(-n3cccn3)cc2)CCN1Cc1ccccc1` (centres unmarked), the “hERG current change (%, negative = inhibition) at 1uM” value is given as -28.5%.

In the case of `Cc1ccc(S(=O)(=O)CCC(=O)N2CCN(c3ccc([N+](=O)[O-])cc3)CC2)cc1`, the “hERG current change (%, negative = inhibition) at 1uM” value turned out to be -49.9%.

Take `COc1cccc(C2=NOC(C(=O)Nc3cccnc3Cl)C2)c1OC` (centres unmarked): the “hERG current change (%, negative = inhibition) at 1uM” value stood at 14.2%.

With `CCCn1c(=N)c(C#N)cc2c(=O)n3cccc(C)c3nc21`, the “hERG current change (%, negative = inhibition) at 1uM” value is listed as -20.2%.

For the compound `CN(C)CCSCc1nnc2n1-c1ccc(Cl)cc1C(c1ccccc1Cl)=NC2.c1ccccc1`, the “hERG current change (%, negative = inhibition) at 1uM” value was -51.9%.

Consider `CCC(=O)NC1CC2CCCC(C1)N2Cc1ccc(C)cc1` (centres unmarked), for which the “hERG current change (%, negative = inhibition) at 1uM” value is given as -11.9%.

Consider `O=C(NCc1ccco1)C1CCN(S(=O)(=O)c2ccc(-n3cnnn3)cc2)CC1`, for which the “hERG current change (%, negative = inhibition) at 1uM” value is recorded as -62.1%.

For the compound `O=C(CN1C(=O)C2CCCCN2C(=O)c2ccccc21)N1CCCc2ccccc21` (centres unmarked), the “hERG current change (%, negative = inhibition) at 1uM” value was 15.1%.

Consider `Cc1ccc2nc3c(c(N)c2c1)CCN3c1ccccc1.O=C(O)C(=O)O`, for which the “hERG current change (%, negative = inhibition) at 1uM” value is -2.46%.

For `CCOc1nc(S(=O)(=O)c2ccc(C)cc2)c(Cl)s1`, the “hERG current change (%, negative = inhibition) at 1uM” value was found to be 7.74%.

Regarding `Cc1nc(SCC(=O)N2CCN(C(=O)c3ccco3)CC2)c2c(C)c(C)sc2n1`, the “hERG current change (%, negative = inhibition) at 1uM” value is -43.9%.

As for `COCC(C)n1c(C)cc(C(=O)CN2c3cccc4cccc(c34)S2(=O)=O)c1C` (centres unmarked), the “hERG current change (%, negative = inhibition) at 1uM” value is listed as 7.82%.

With `O=C(NCC1(N2CCCCC2)CCCCC1)c1cccc(NS(=O)(=O)c2ccccc2)c1`, the “hERG current change (%, negative = inhibition) at 1uM” value worked out at -34%.

With `CCOc1ccc(N(C(=O)CNS(=O)(=O)c2ccccc2)C(CC)C(=O)NCc2ccco2)cc1` (centres unmarked), the “hERG current change (%, negative = inhibition) at 1uM” value was found to be 4.35%.

For the compound `CCN(CC)C(=O)CSc1nc2c(sc(=S)n2CC)c(=O)n1-c1ccccc1`, the “hERG current change (%, negative = inhibition) at 1uM” value is recorded as -13.3%.

For `CC(C)CCCN1C(Nc2ccccc2)=NC[C@@H]1C`, the “hERG current change (%, negative = inhibition) at 1uM” value amounted to -0.21%.

On to `O=C(CN1CCN(C/C=C/c2ccccc2)CC1)NCc1ccc(Cl)cc1`, for which the “hERG current change (%, negative = inhibition) at 1uM” value is listed as -72.5%.

In the case of `O=C(O)c1ccc(N/N=C/c2ccncc2)cc1`, the “hERG current change (%, negative = inhibition) at 1uM” value stood at 10%.

`CN1CCN(C(=O)/C(=C/c2cccs2)NC(=O)c2ccco2)CC1`: the “hERG current change (%, negative = inhibition) at 1uM” value is given as -62.1%.

For `O=C(O)c1ccc(-n2nnnc2SCc2ccccc2)cc1`, the “hERG current change (%, negative = inhibition) at 1uM” value is 7.44%.

For the compound `Cc1c(C(=O)Nc2cccc([N+](=O)[O-])c2)sc2ncn(CC(=O)N3CCOCC3)c(=O)c12`, the “hERG current change (%, negative = inhibition) at 1uM” value is 14.1%.

`O=P(C(Cl)Cl)(N1CCOCC1)N1CCOCC1`: the “hERG current change (%, negative = inhibition) at 1uM” value came out at 17.8%.

`CCCCNC(=O)CN(c1ccc(Cl)c(Cl)c1)S(C)(=O)=O`: the “hERG current change (%, negative = inhibition) at 1uM” value is given as 7.06%.
